In all, about 5,500 compounds went through this assay and about 2,000 (36%) were called active. Roughly 18% stayed inconclusive and do not appear here. Rule as the data show it: active = normalized growth mostly below about 0.91 (no sharp cut-off); inconclusive = no clear call, values can overlap the other calls; inactive = mostly above about 0.92. The list shows a part of the results.
Test: chemical genetic growth profiling, strain panel (AID 1159580);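 also: tested at 20 µM; growth read once vehicle control cultures reached saturation at 30 °C; 1 = growth at the plate median or of vehicle wells; lower values mean less growth of the strain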
Conditions: growth OD
[1] = S. cerevisiae deletion strains, locus YDL101C, strain DUN1, active compounds read low
[2] = S. cerevisiae deletion strains, locus YHR030C, strain SLT2, active compounds read low
[3] = S. cerevisiae deletion strains, locus YER002W, strain NOP16, active compounds read low
[4] = S. cerevisiae deletion strains, locus YMR307W, strain GAS1, active compounds read low
[5] = S. cerevisiae deletion strains, locus YNL175C, strain NOP13, active compounds read low
[6] = S. cerevisiae deletion strains, locus YNL197C, strain WHI3, active compounds read low
[7] = S. cerevisiae deletion strains, locus YNL224C, strain SQS1, active compounds read low
[8] = S. cerevisiae deletion strains, locus YNL322C, strain KRE1, active compounds read low
[9] = S. cerevisiae deletion strains, locus YOR083W, strain WHI5 (second series), active compounds read low
[10] = S. cerevisiae deletion strains, locus YPL055C, strain LGE1, active compounds read low
[11] = S. cerevisiae deletion strains, locus YPL241C, strain CIN2, active compounds read low
[12] = S. cerevisiae deletion strains, locus YMR263W, strain SAP30, active compounds read low

Measured: normalized growth

Brc1ccc(-c2csc(-c3cccnc3)n2)cc1
active: S. cerevisiae deletion strains, locus YAR019C, strain CDC15, active compounds read low 0.879 | [1] 0.887 | S. cerevisiae deletion strains, locus YDL132W, strain cdc53, active compounds read low 0.854 | S. cerevisiae deletion strains, locus YDR052C, strain DBF4, active compounds read low 0.894 | S. cerevisiae deletion strains, locus YDR054C, strain cdc34, active compounds read low 0.847 | S. cerevisiae deletion strains, locus YDR226W, strain ADK1, active compounds read low 0.884 | S. cerevisiae deletion strains, locus YDR477W, strain SNF1, active compounds read low 0.624 | S. cerevisiae deletion strains, locus YER123W, strain YCK3, active compounds read low 0.606 | S. cerevisiae deletion strains, locus YER133W, strain GLC7, active compounds read low 0.561 | S. cerevisiae deletion strains, locus YFL009W, strain cdc4, active compounds read low 0.867 | S. cerevisiae deletion strains, locus YFL029C, strain CAK1, active compounds read low 0.872 | S. cerevisiae deletion strains, locus YFR019W, strain FAB1, active compounds read low 0.677 | S. cerevisiae deletion strains, locus YFR028C, strain CDC14, active compounds read low 0.875 | S. cerevisiae deletion strains, locus YGR040W, strain KSS1, active compounds read low 0.59 | S. cerevisiae deletion strains, locus YGR092W, strain DBF2, active compounds read low 0.456 | [2] 0.519 | S. cerevisiae deletion strains, locus YJL095W, strain BCK1, active compounds read low 0.305 | S. cerevisiae deletion strains, locus YJR016C, strain ILV3, active compounds read low 0.878 | S. cerevisiae deletion strains, locus YJR066W, strain TOR1 (second series), active compounds read low 0.603 | S. cerevisiae deletion strains, locus YKL067W, strain YNK1, active compounds read low 0.733 | S. cerevisiae deletion strains, locus YKL193C, strain SDS22, active compounds read low 0.864 | S. cerevisiae deletion strains, locus YKL203C, strain TOR2, active compounds read low 0.506 | S. cerevisiae deletion strains, locus YLR113W, strain HOG1, active compounds read low 0.655 | S. cerevisiae deletion strains, locus YLR403W, strain SFP1, active compounds read low 0.563 | S. cerevisiae deletion strains, locus YMR001C, strain CDC5, active compounds read low 0.88 | S. cerevisiae deletion strains, locus YMR205C, strain PFK2 (second series), active compounds read low 0.719 | S. cerevisiae deletion strains, locus YMR277W, strain FCP1, active compounds read low 0.873 | S. cerevisiae deletion strains, locus YNL006W, strain LST8, active compounds read low 0.894 | S. cerevisiae deletion strains, locus YNL161W, strain CBK1, active compounds read low 0.893 | S. cerevisiae deletion strains, locus YNL183C, strain NPR1, active compounds read low 0.55 | S. cerevisiae deletion strains, locus YNL207W, strain RIO2, active compounds read low 0.846 | S. cerevisiae deletion strains, locus YOL078W, strain AVO1, active compounds read low 0.866 | S. cerevisiae deletion strains, locus YOR119C, strain RIO1, active compounds read low 0.54 | S. cerevisiae deletion strains, locus YOR329C, strain SCD5, active compounds read low 0.883 | S. cerevisiae deletion strains, locus YPL031C, strain PHO85, active compounds read low 0.533 | S. cerevisiae deletion strains, locus YPL153C, strain RAD53, active compounds read low 0.449 | S. cerevisiae deletion strains, locus YPL204W, strain HRR25, active compounds read low 0.46 | S. cerevisiae deletion strains, locus YPL209C, strain IPL1, active compounds read low 0.893 | S. cerevisiae deletion strains, locus YPL256C, strain CLN2, active compounds read low 0.679 | S. cerevisiae deletion strains, locus YPR025C, strain CCL1, active compounds read low 0.894 | S. cerevisiae deletion strains, strain NNK1, active compounds read low 0.871 | S. cerevisiae deletion strains, strain TSCII, active compounds read low 0.86
inactive: S. cerevisiae deletion strains, locus YBL105C, strain PKC1, active compounds read low 0.921 | S. cerevisiae deletion strains, locus YBR135W, strain CKS1, active compounds read low 0.898 | S. cerevisiae deletion strains, locus YBR136W, strain MEC1, active compounds read low 0.913 | S. cerevisiae deletion strains, locus YBR160W, strain CDC28, active compounds read low 0.904 | S. cerevisiae deletion strains, locus YDL017W, strain CDC7, active compounds read low 0.906 | S. cerevisiae deletion strains, locus YDL028C, strain MPS1, active compounds read low 0.916 | S. cerevisiae deletion strains, locus YDL108W, strain KIN28, active compounds read low 0.904 | S. cerevisiae deletion strains, locus YDL214C, strain PRR2, active compounds read low 0.741 | S. cerevisiae deletion strains, locus YFR003C, strain YPI1, active compounds read low 0.904 | S. cerevisiae deletion strains, locus YGR052W, strain FMP48, active compounds read low 0.704 | S. cerevisiae deletion strains, locus YHR079C, strain IRE1, active compounds read low 0.637 | S. cerevisiae deletion strains, locus YHR082C, strain KSP1, active compounds read low 0.695 | S. cerevisiae deletion strains, locus YHR205W, strain SCH9, active compounds read low 0.643 | S. cerevisiae deletion strains, locus YIL147C, strain SLN1, active compounds read low 0.899 | S. cerevisiae deletion strains, locus YJL128C, strain PBS2, active compounds read low 0.951 | S. cerevisiae deletion strains, locus YJL157C, strain FAR1, active compounds read low 0.735 | S. cerevisiae deletion strains, locus YJR066W, strain TOR1, active compounds read low 0.545 | S. cerevisiae deletion strains, locus YKL048C, strain ELM1, active compounds read low 0.835 | S. cerevisiae deletion strains, locus YKL101W, strain HSL1, active compounds read low 0.784 | S. cerevisiae deletion strains, locus YLR133W, strain CKI1, active compounds read low 0.767 | S. cerevisiae deletion strains, locus YML070W, strain DAK1, active compounds read low 0.704 | S. cerevisiae deletion strains, locus YNL020C, strain ARK1, active compounds read low 0.751 | S. cerevisiae deletion strains, locus YNL222W, strain SSU72, active compounds read low 0.902 | S. cerevisiae deletion strains, locus YNL307C, strain MCK1 (second series), active compounds read low 0.702 | S. cerevisiae deletion strains, locus YOL136C, strain PFK27, active compounds read low 0.709 | S. cerevisiae deletion strains, locus YOR061W, strain CKA2, active compounds read low 0.792 | S. cerevisiae deletion strains, locus YOR231W, strain MKK1, active compounds read low 0.647 | S. cerevisiae deletion strains, locus YPR106W, strain ISR1, active compounds read low 0.903 | S. cerevisiae deletion strains, locus YPR111W, strain DBF20, active compounds read low 0.918

CN(C)C/C=C(/c1ccc(Br)cc1)c1cccnc1
inactive: S. cerevisiae deletion strains, locus YAL040C, strain CLN3, active compounds read low 0.964 | S. cerevisiae deletion strains, locus YCL061C, strain MRC1 (second series), active compounds read low 0.999 | S. cerevisiae deletion strains, locus YDR363W, strain ESC2, active compounds read low 0.984 | [3] 0.992 | [4] 1.02 | [5] 0.975 | [6] 1 | [7] 1 | [8] 0.926 | [9] 0.994 | [10] 0.997 | [11] 0.998

COc1ccc(-c2nc(-c3ccc(-c4ccccc4)cc3)cs2)cc1
inactive: S. cerevisiae deletion strains, locus YAL013W, strain DEP1, active compounds read low 1.03 | S. cerevisiae deletion strains, locus YBR229C, strain ROT2, active compounds read low 1.01 | [1] 1.03 | S. cerevisiae deletion strains, locus YDR150W, strain NUM1, active compounds read low 1 | S. cerevisiae deletion strains, locus YEL061C, strain CIN8, active compounds read low 0.979 | S. cerevisiae deletion strains, locus YGR078C, strain PAC10, active compounds read low 1.02 | [2] 1.08 | S. cerevisiae deletion strains, locus YHR087W, strain rtc3, active compounds read low 1 | S. cerevisiae deletion strains, locus YJL187C, strain SWE1, active compounds read low 0.968 | S. cerevisiae deletion strains, locus YJR043C, strain POL32, active compounds read low 1.03 | S. cerevisiae deletion strains, locus YJR075W, strain HOC1, active compounds read low 1.02 | S. cerevisiae deletion strains, locus YKL190W, strain CNB1, active compounds read low 0.995 | S. cerevisiae deletion strains, locus YLR039C, strain RIC1, active compounds read low 1.02 | S. cerevisiae deletion strains, locus YLR058C, strain SHM2 (second series), active compounds read low 1.02 | S. cerevisiae deletion strains, locus YLR085C, strain ARP6, active compounds read low 1.02 | S. cerevisiae deletion strains, locus YLR262C, strain YPT6, active compounds read low 1.09 | S. cerevisiae deletion strains, locus YML094W, strain GIM5, active compounds read low 0.999 | S. cerevisiae deletion strains, locus YMR219W, strain ESC1, active compounds read low 1.01 | [12] 1.01 | S. cerevisiae deletion strains, locus YNL153C, strain GIM3, active compounds read low 1.02 | S. cerevisiae deletion strains, locus YNL298W, strain CLA4 (second series), active compounds read low 1.09 | [8] 1.01 | S. cerevisiae deletion strains, locus YNR030W, strain Alg12, active compounds read low 1.02 | [10] 1.01 | [11] 1 | S. cerevisiae deletion strains, locus YPR135W, strain CTF4, active compounds read low 1.14 | S. cerevisiae strains, strain wild type, active compounds read low 1
active: S. cerevisiae deletion strains, locus YDL134C, strain PPH21, active compounds read low 0.87

COc1ccccc1N1CCN(CCN2C(=O)CC3(CCCC3)CC2=O)CC1
inactive: [3] 0.998 | [12] 1 | [4] 0.989 | S. cerevisiae deletion strains, locus YNL128W, strain TEP1, active compounds read low 0.988 | [5] 0.991 | [6] 0.999 | [7] 1 | [9] 0.999 | [10] 1 | [11] 1.01
